Hits are enriched below; roughly 6.6% of the tested compounds scored in any of these assays.
HT1080-NT tox = kills 2HG-producing HT-1080-NT fibrosarcoma cells | HT-1080-NT fibrosarcoma viability, CellTiter-Glo ATP luminescence, 48 h | Potency, µM (top dose mostly 46.1 µM), for the others: at the top dose activity, negative = less viability, most hits filed as cytotoxic | 360,000 compounds, 1.6% hits | AID 686970;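 also: NT is the 2HG producing partner of a matched IDH1 knockdown line; 0% = DMSO-treated cells and -100% = media-only wells without cells; nearly all actives have a fitted effect of over 55% in size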
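Read-out is CellTiter-Glo luminescence after 10 minutes at room temperature, following 48 hours' compound treatment of HT-1080-NT cells (750 cells/well, RPMI, 5% FBS, 37 degrees C).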
TGFb SMAD3 inh = blocks TGF-b signaling | Potency, µM (doses to about 46.1 µM), for inactives: top-dose activity, negative = inhibition, hits mostly inhibitors | HepG2 CAGA-GFP TGF-b/SMAD3 reporter, GFP fluorescence, 18 h; TGF-beta stimulated, 500 pg/mL final | AID 588855 | 410,000 compounds, 1.2% hits; also: % is scaled to controls: 0 for no effect and ±100 for the full control effect; nearly all actives have a fitted effect of over 65% in size
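HEPG2 CAGA-GFP, 1000 cells/well; 2 h settle, 37 C; cpd via pin tool; TGF-b 500 pg/mL final; 18 h, 37 C; GFP imaging ex488/em500-530; %Activity normalised to -TGF-b and +DMSO controls; CRC fit, curve class.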
HT1080 IDH1KD tx = toxicity to HT-1080 IDH1 knockdown cells (counter line); HT-1080 IDH1 knockdown viability, ATP luminescence, 48 h; Potency, µM (doses to about 46.1 µM), without a hit: top-dose activity, negative = toxicity, usual class: cytotoxic; 360,000 compounds, 2% hits;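 also: 0% = DMSO wells and -100% = cell-free medium wells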
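Viability of IDH1-knockdown HT-1080 fibrosarcoma cells was assessed by CellTiter-Glo after 48 h at 37 °C with titrated compound; concentration-effect curves were classified by fit quality and response size.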
HepG2 viability = counter-screen for TGF-b inhibitors: cytotoxicity in HepG2 cells; Potency, µM (doses to about 46.1 µM), without a hit: at the top dose activity change, negative = cytotoxicity, actives largely listed as cytotoxic; 410,000 compounds, 0.76% hits; HepG2 CAGA-GFP viability, ATP luminescence, 18 h
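HepG2 CAGA-GFP cells (1000/well, DMEM with 1% FBS) received compound, then TGF-beta at 500 pg/mL final, and were incubated 18 hours at 37 degrees C. Viability was read by CellTiter-Glo luminescence. Media-only wells were set as complete cell-killing and DMSO as no toxicity.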
KB-3-1 tox = kills parental KB-3-1 adenocarcinoma cells. KB-3-1 viability, CellTiter-Glo ATP luminescence, 72 h. Potency, µM (series often up to 46.1 µM), hits mostly cytotoxic. 400,000 compounds, 1.4% hits; also: % is scaled to controls: 0 for no effect and ±100 for the full control effect; nearly all actives have a fitted effect of over 60% in size
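KB-3-1 cells, DMEM (no phenol red) + 10% FBS; compound by pin transfer, 72 h, 37 °C. Readout: CellTiter-Glo luminescence after 10 min. Data normalized, curve-fitted.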
KB-V1 cytotox = kills drug-selected multidrug resistant KB-V1 cells | Potency, µM (doses to about 46.1 µM), most hits filed as cytotoxic | 400,000 compounds, 3.4% hits | KB-V1 MDR cells viability, CellTiter-Glo, 72 h | AID 1347076; also: % is scaled to controls: 0 for no effect and ±100 for the full control effect; nearly all actives have a fitted effect of over 60% in size
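KB-V1 cells (P-gp-expressing MDR subline of KB-3-1) in phenol-red-free DMEM with 10% FBS were exposed to library compounds over a concentration series for 72 h at 37 degrees C. Viability read by CellTiter-Glo luminescence; concentration-effect curves fitted after normalization.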
* = called active by the depositor; i = inactive; ? = inconclusive; · = no result given; ! = a repeat was not active. Calls follow the shape of the dose curve; as a rule, active = well fitted curve in the direction sought with a large enough effect; inconclusive = small, poorly fitted or top-dose-only effect, or another doubt; inactive = no such curve, though single readings can be large; an effect the other way counts as inactive or inconclusive. Potency is read from the fitted curve at half-maximal effect.

SMILES	HT1080-NT tox	TGFb SMAD3 inh	HT1080 IDH1KD tx	HepG2 viability	KB-3-1 tox	KB-V1 cytotox
Cc1ccc(S(=O)(=O)c2cc3cc(Br)ccc3oc2=O)cc1	2.3%	-9.5%	-1.0%	-10.1%	20.6µM*	18.4µM*
COC(=O)[C@@]12C[C@@H](CC(=O)NCCCN3CCCC3=O)C(=O)N(Cc3ccco3)C1=CCC(C)(C)C2	-0.3%	·	0.0%	·	i	i
Cc1oc2ccc(O)c(CN3CCCC3)c2c1C(=O)Nc1ccccc1	·	0.9%	·	-19.9%	i	?
CCCCNc1c(-c2ccc(OC)c(SC(C)CC)c2)nc2ccc(C)cn12 (centres undefined)	20.6µM*	12.6µM*	?	14.1µM*	?	18.4µM*!
Cc1ccc(C(=O)N/C(=C/c2ccc(-c3cc(C(F)(F)F)ccc3Cl)o2)C(=O)NCc2cccnc2)cc1	-17.0%	12.6µM*	-21.3%	-0.2%	?	9.2µM*
COc1ccc(C(C)(O)c2nc(-c3cccc(C(C)C)c3)cs2)cc1 (centres undefined)	?	?	?	20µM*	?	?
O=C(Nc1ccc2c(c1)OCO2)C(=O)c1c[nH]c2ccccc12	?	4.6%	?	-19.1%	6.51µM*	i
COc1ccc(S(=O)(=O)Nc2cccc3cccnc23)cc1	·	7.08µM*	·	-32.9%	·	·
COc1ccc(NC(=O)Cn2ncc3c(C)n(Cc4cccc(Cl)c4)c(C)c3c2=O)cc1	·	?	·	-0.7%	i	i
O=C(Nc1ccccc1)N1CCC(c2nc(-c3ccc(S(=O)(=O)N4CCOCC4)cc3)no2)CC1	10µM*	31.2%	7.94µM*	-0.1%	4.61µM*	4.11µM*
C[C@@H](CO)NC(=O)c1nc[nH]c1C(=O)N[C@H](C)c1ccccc1	5.5%	-20.8%	0.0%	-20.8%	i	i
CC(=O)c1ccc(S(=O)(=O)NCC(=O)N2CCN(C/C=C/c3ccccc3)CC2)cc1	-1.4%	-35.5%	-28.7%	-13.6%	i	18.4µM*
Cc1ccc(N=C2NC(=O)CS2)cc1C	2.3%	5.4%	2.4%	-36.5%	?	9.2µM*
CSc1ccc(C(O)c2ncc(-c3ccccc3F)[nH]2)cc1 (centres undefined)	-1.8%	-4.2%	-17.0%	-28.9%	i	i
N#CC1c2ccccc2C=CN1C(=O)N(c1ccccc1)c1ccccc1 (centres undefined)	?	8.91µM*	?	11.2µM*	?	20.6µM*
Cn1nnnc1Sc1ncnc2scc(-c3cccc4c3sc3ccccc34)c12	·	10µM*	·	-45.3%	20.6µM*	?
COC(=O)c1ccc(CN2CCc3ccc(NC(=O)c4ccncc4)cc3C2)cc1	-0.8%	-28.4%	-0.4%	-8.8%	?	13µM*
CCCCCC(=O)N1C[C@@H](n2cc(-c3ccc(F)cc3)nn2)[C@H](O)C[C@@H]1c1ccc(OC)cc1	18.4µM*	-0.7%	?	-10.0%	i	i
CCOc1cc(Br)c(C=O)cc1OCC	25.9µM*	-20.7%	32.6µM*	2.7%	?	i
Cc1ccc(C2c3c(-c4ccccc4O)n[nH]c3C(=O)N2Cc2ccncc2)cc1 (centres undefined)	?	-19.0%	?	-52.0%	8.2µM*	?
CC(C)Cn1c(=O)c(C(=O)Nc2ccncc2)c(O)c2ccccc21	-3.4%	-29.9%	0.0%	-18.0%	7.31µM*	i
CN(CCOc1ccccc1)CC(=O)Nc1cc([N+](=O)[O-])ccc1Cl	-4.5%	2.2%	-8.7%	-12.4%	i	?
CCC(C)(C)C1CCC2(CC1)NC(=O)N(CC(=O)NCCc1ccc(OC)c(OC)c1)C2=O (centres undefined)	-8.0%	?	-15.7%	-19.0%	?	16.4µM*
O=c1[nH]cnc2n[nH]nc12	·	15.7%	·	20.8%	1.46µM*	?
COc1ccc(/C=C/CN2CCCC(CO)(Cc3cccc(Cl)c3)C2)cc1 (centres undefined)	?	?	23.1µM*	-66.7%	?	i
SMILES	HT1080-NT tox	TGFb SMAD3 inh	HT1080 IDH1KD tx	HepG2 viability	KB-3-1 tox	KB-V1 cytotox
O=C(CSc1nccn1Cc1ccccc1)Nc1ccc2c(c1)OCO2	·	-28.0%	·	-19.3%	·	·
Cc1cc(NC(=O)C2CCN(S(=O)(=O)c3cccc4nsnc34)CC2)ccc1Br	·	?	·	-39.2%	i	i
CC(C)(C)c1ccc(Cn2cnc3c(cnn3C(C)(C)C)c2=O)cc1	·	6.9%	·	-17.9%	·	·
O=C(NCCN1CCOCC1)c1ccc(/C=C2\Sc3ccccc3N(Cc3ccccc3F)C2=O)cc1	-11.0%	?	-28.8%	-49.1%	i	?
CCC(CC)c1nn2c(=O)cc(COc3ccc(NC(=O)c4cccc(C)c4)cc3)nc2s1	·	?	·	8.7%	i	i
CCn1c(SCC(N)=O)nnc1-c1ccc2[nH]c(C)c(C)c2c1	18.6%	-2.9%	15.4%	-3.3%	5.8µM*	20.6µM*
Nc1nn(S(=O)(=O)c2ccccc2)cc1-c1cccc([N+](=O)[O-])c1	-1.3%	-2.5%	-0.8%	0.5%	i	?
CC1CCN(C(=O)CSc2nnc3c(n2)[nH]c2ccccc23)CC1	-10.9%	?	-10.9%	-2.1%	?	16.4µM*
O=C(Cn1ncc2c1-c1ccccc1OC2)N1CCN(c2ccccc2)CC1	·	-4.6%	·	-5.7%	i	i
Cc1ccc(C(=O)N/C(=C\c2ccco2)C(=O)NCc2cccnc2)cc1	15.1%	-5.6%	19.0%	0.2%	i	i
CC1(Cc2cc(Cl)ccc2C(F)(F)F)C(=O)Nc2ccc(-c3ccc(F)c(Cl)c3)cc21 (centres undefined)	?	?	-9.0%	-115.0%	i	i
Oc1ccc(CN2CCc3ccccc3C2)c2cccnc12	11.6µM*	?	13µM*	-62.8%	4.61µM*	?
COc1cc(C)ccc1OCC(=O)Nc1ccccc1N1CCOCC1	-6.0%	-29.2%	-11.2%	-4.0%	i	5.8µM*
CCCCNc1ncnc2oc(-c3ccco3)c(-c3ccco3)c12	·	?	·	-27.3%	?	?
Cc1nc2c(-c3ccccc3)c(C)[nH]n2c(=O)c1Cc1ccccc1	-26.7%	?	?	-36.2%	?	?
COc1ccc(OC)c(CCNC(=O)c2nn(C)c3c2CSc2ccccc2-3)c1	·	-14.5%	·	-29.0%	·	·
COc1ccc(-n2c(=O)c3c4c(sc3n(Cc3ccc(C)cc3C)c2=O)CCC4)c(OC)c1	·	1.4%	·	5.62µM*	i	i

High-throughput results as filed in PubChem BioAssay.
